In all, about 84,000 compounds went through this assay and about 95 (0.1%) were called active. This is one part of a sample in which actives are shown more often than they occur. Rule as the data show it: active = inhibition above about 25% (passing the limit was not always enough); inactive = the rest.
test system: BasE (2,3-dihydroxybenzoate-AMP ligase), Acinetobacter baumannii ATCC 17978; assay: inhibitors of A. baumannii BasE – biochemical, Acinetobacter baumannii ATCC 17978, fluorescence polarization, primary screen (AID 485350); details: purified BasE, fluorescence polarization binding displacement; stronger effect = higher value; concentration not given here;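 also: 0% = negative plate control signal and 100% = positive plate control signal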

inhibition, inactive:
OC(CN1CCCCC1)CN1c2ccccc2Sc2ccccc21 (configuration not stated) -0.28%
CCCCn1c(N)c(N(C(=O)c2ccc(Cl)c(Cl)c2)C2CCCC2)c(=O)[nH]c1=O 2.21%
CCCCN(C)S(=O)(=O)c1ccc2c(c1)CCN2C(=O)CCC(=O)O 1.97%
O=C1CCC2(C(=O)OCCCn3c(=O)[nH]c4ccccc43)Sc3ccccc3N12 (configuration not stated) 1.34%
CC(=O)NCCC(=O)Nc1nccs1 -1.55%
C=CCN(S(=O)(=O)c1ccc(Cl)cc1)S(=O)(=O)c1ccccc1OC 5.47%
Cc1cccc(NC(=O)NCC(=O)NC2CC2)c1 -0.65%
CCC(CO)n1c(SCC(=O)Nc2ccc(C)c(C)c2)nc2cc(OC)c(OC)cc2c1=O (configuration not stated) 1.28%
CC(Oc1ccc(F)cc1)C(=O)O (configuration not stated) -0.06%
O=C(CSc1nc2cc3c(cc2c(=O)n1Cc1ccc2c(c1)OCO2)OCO3)NCCc1ccccc1 0.07%
COC(=O)CCC1(C(=O)O)CCOC(C)(C)C1 (configuration not stated) 0.97%
Cc1ccc(N2C(=O)CCC(C(=O)OCc3nnc(-c4ccccc4)o3)C2c2cccs2)cc1 (configuration not stated) 1.51%
FC(F)Oc1ccc(-c2csc(=Nc3cccnc3)n2C2CC2)cc1 3.62%
COc1ccc(C)cc1NC(=O)C(OC(=O)c1ccc(Br)o1)c1ccccc1 (configuration not stated) -0.6%
Cc1ccc2cc(C#N)c(NCCNC(=O)Nc3ccccc3C)nc2c1 4.18%
CCOC(=O)c1c(C)oc2ncnc(N(C)Cc3ccccc3)c12 1.14%
Cc1nc(SCC(=O)NC(C)(C#N)C2CC2)c2c(C)c(C)sc2n1 (configuration not stated) -0.09%
CCOC(=O)c1sc(=NC(C)=O)n(C)c1C -1.69%
Cc1cc2nc(N(C)C)c3ccccc3n2n1 2.28%
CNC(=O)c1ccc(N2CCOc3ccc(Cl)cc32)s1 -0.32%
C/C(=N/NC(=O)CCc1ccccc1)C1CC1 2.92%
CC(=O)NCc1ccc(-c2csc(CC(=O)Nc3ccc(C)cc3C)n2)o1 0.82%
CC12CCC(=O)N1C(C(=O)OCc1cc(=O)n3cc(Br)ccc3n1)CS2 (configuration not stated) 3.92%
CC(Sc1nnc(N)s1)C(=O)NCCC1=CCCCC1 (configuration not stated) 2.13%
COc1ccccc1NC(=O)c1ccc(N2CC3CC(C2)c2cccc(=O)n2C3)c(NC(=O)c2cccnc2)c1 (configuration not stated) -1.5%
CCCCNc1ncc2c(n1)c(=O)c(C#N)c1[nH]c3ccccc3c(=O)n12 -8.32%
Cc1ccc(S(=O)(=O)N(C)CC(=O)O)cc1 0.19%
Cc1ccc(S(=O)(=O)Nc2nc(O)c(C3=c4ccccc4=NC3=O)s2)cc1 2.18%
C/C(=N\NC(=O)NC1CCCCC1)c1ccc(OC(F)F)cc1OC(F)F 1.32%
CCN(Cc1ccc2c(c1)OCCO2)C(=O)c1ccc(-n2cccn2)cc1 -0.56%
Cc1ccccc1Nc1nc(N)nc(Cn2cc(Br)ccc2=O)n1 2.02%
C=CCn1c(COc2ccccc2F)nnc1SC(C)C(=O)NC(N)=O (configuration not stated) 0.29%
CCSc1nnc(CNc2ccc(F)cc2)n1-c1ccc(C)cc1 1.16%
CC1CN(CC(=O)Nc2ccccc2C(C)C)CC(C)O1 (configuration not stated) -1.49%
O=C1Nc2ccccc2OC1CC(=O)N1CCN(Cc2ccc3c(c2)OCO3)CC1 (configuration not stated) -0.54%
COC(=O)Cc1c(C)n[nH]c1C 1.01%
CCCN(CCC)Cc1ccc(CNc2nc(-c3ccc(OC)cc3)no2)o1 -0.49%
O=C(Nc1ccccc1)Nc1ccc(Cl)c(Cl)c1 2.62%
O=C(NCCSc1ncc(-c2ccccc2)[nH]1)c1ccco1 -0.84%
O=C(c1cc(Cl)c(O)c(Cl)c1)N1CCc2ccccc2C1 3%
CCc1c(C)nc2n(c1=O)C(CS(=O)(=O)c1ccc3ccccc3c1)CS2 (configuration not stated) 2.08%
CCOC(=O)Cn1c(=O)c(=O)n(C)c2c1c(C)nn2-c1ccccc1 -0.65%
O=C(O)CN1CCN(C(c2ccccc2)c2ccccc2)CC1 1.06%
O=C(OCC(=O)N1CCOCC1)c1ccc(Cl)cc1 0.53%
Cc1ccc(NC(=O)CCn2c(=O)sc3ccccc32)cc1C 2.16%
COc1ccc(-n2c(-c3ccc(Cl)cc3)cnc2SCc2nccn2C)cc1 -1.16%
CCN(CC)CC(O)Cn1c(=O)n(CC(O)CN(CC)CC)c(=O)n(CC(O)CN(CC)CC)c1=O (configuration not stated) -0.02%
Cc1nn2cnnc2c(C)c1CCC(=O)NCCCc1ccccc1 -4.03%
Cc1occc1C(=O)Nc1cccc(-c2nn[nH]n2)c1 1.61%
COC(=O)C1=CN(C(C)C)C=C(C(=O)OC)C1c1cccs1 -11.7%
COc1ccc(OCCNS(=O)(=O)Cc2ccccc2)cc1 3.47%
CN(C)S(=O)(=O)c1ccc(C(=O)OCC(=O)N2CCCCC2)cc1 0.92%
COCC(C)NC(=O)Nc1c[nH]c2ccccc12 (configuration not stated) -1.24%
O=C(CSc1cccc[n+]1[O-])c1cc2c3c(c1)CC(=O)N3CCC2 1.79%
COc1ccc(CC(=O)N/N=C2/CC(=O)CC(C)(C)C2)cc1 -0.19%
CCCc1nnc(SCC(=O)N2CCCc3ccccc32)n1CC -5.47%
Cc1cc(-c2nn(C)c(=O)c3ccccc23)cc(C)c1OC(=O)Nc1ccc(Cl)cc1 1.43%
Cc1cc(C)n(-c2ccc(Cl)c(C(=O)OCC(=O)NCc3ccco3)n2)n1 1.59%
Nc1ccccc1C(=O)NCC1CCCO1 (configuration not stated) -4.47%
C(=N\n1cnnc1)/c1ccc(OC2OCCOC2Oc2ccc(/C=N/n3cnnc3)cc2)cc1 (configuration not stated) 1.12%
O=C(CCNC(=O)NC12CC3CC(CC(C3)C1)C2)Nc1ccc(-n2cnnn2)cc1 2.05%
CCN(CC)Cc1cc(C(=O)O)co1 -4.35%
CCOc1ccc(-n2cc(C(=O)N3CCN(c4ccccc4OC)CC3)c3cc(OC)c(OC)cc3c2=O)cc1 0.29%
CCN(C(=O)COc1ccc(Cl)cc1C)c1ccccc1 0.83%
O=C(N/N=C/c1cccnc1)c1ccc(CN2CCOCC2)cc1 1.66%
CCN1C(=O)/C(=C/N(C(C)=O)c2ccccc2)OC1=S 1.08%
NC(=O)CSc1nnc(SCCOc2ccccc2)s1 0.35%
COc1ccc(-c2noc(C3CCN(C(=O)OC(C)(C)C)CC3)c2C(=O)O)cc1 1.39%
CCOC(=O)C1=C(CN2CCn3cccc3C2C)NC(=O)NC1c1ccc(Cl)cc1 (configuration not stated) -0.37%
CCOC(=O)CSc1ncnc2sc3c(c12)CCC3 -0.59%
S=C(Nc1cccnc1)Nc1ccccc1N1CCCCC1 3.7%
CC1CN(C(=O)CSc2nc3scc(-c4ccccc4)c3c(=O)n2N)CC(C)O1 (configuration not stated) 1.03%
COc1ccc(CNn2cnnc2SCc2ccc(F)cc2)cc1OC -1.54%
Cc1ccc(/C=C/C(=O)OCC(=O)c2cc(C)c(C)cc2C)o1 1.01%
Cc1cc(C)nc(SCC(=O)OCC(=O)N2CCc3ccccc32)n1 -2.45%
Cc1ccc(N=C2C(=O)N(CN3CCCC(C)C3)c3ccccc32)cc1 (configuration not stated) 0.38%
Cc1cc(C(=O)OCC(=O)c2cc(C)n(-c3ccc(Cl)cc3)c2C)no1 1.57%
Cc1ccccc1Nc1nc(N)nc(CNCc2ccccc2)n1 5.66%
Cn1c(=O)c2c(SC/C(O)=C(\C#N)c3nc4ccccc4[nH]3)nc(C(C)(C)C)nc2n(C)c1=O 0.74%
CC1CN(C(=O)Cn2nc(-c3cccc(-n4cccc4)c3)oc2=O)CC(C)O1 (configuration not stated) -1.31%
COC(=O)c1cc(S(=O)(=O)N(CCCN2CCOCC2)C2CCN(C)CC2)cn1C -0.33%
Cc1cccc(C(=O)NCC(=O)NN)c1 0.12%
O=C(OCCN1CCCCC1)c1ccc(F)cc1 -3.82%
CSc1nnc(C)n1Cc1ccccc1 -0.73%
O=C(CSc1ncnc2c1nnn2Cc1ccc(F)cc1)NC1CCCC1 -1.58%
Cc1cc(C)n(C(=O)N2c3ccccc3Sc3ccccc32)n1 2.13%
CN(CC(=O)Nc1ccccc1Cl)Cn1nc(-c2ccco2)oc1=S 1.44%
O=C(Cn1c(=O)oc2ccccc21)NCc1ccccc1 -2.65%
CCNC(=O)c1ccc(OCc2c(C)noc2C)c(OC)c1 -0.55%
Cc1noc(/C=C/N2CCOCC2)c1S(=O)(=O)N(C)CCc1ccc(Cl)cc1 3.54%
CCC(CC)=NNC(=O)c1cc(-c2ccccc2)n[nH]1 0.72%
Cc1ccc(Nc2nc(N)nc(CSc3nc4c(n3-c3ccccc3)CCCC4)n2)cc1 -1.36%
CCn1cnc2c(=O)oc3ccc(S(=O)(=O)N4CCN(c5cc(Cl)ccc5C)CC4)cc3c21 2.98%
CC(C(=O)N1CCCc2ccccc21)n1nc(-c2cccs2)oc1=O (configuration not stated) -0.37%
C=CCN1C(=O)S/C(=C\c2ccc(OCC(=O)OC)cc2)C1=O 0.73%
Cc1ccc(S(=O)(=O)NC(c2ccccc2)c2nnc(-c3ccccc3)o2)cc1 (configuration not stated) -0.19%
C=CCN(CC=C)C(=O)CSc1nnc2c3ccccc3n(C)c2n1 4.82%
